Tau fibril FP: qHTS for Inhibitors of Tau Fibril Formation, Fluorescence Polarization. Microtubule-associated protein tau (Homo sapiens), P10636. K18 P301L tau heparin fibrillization, Alexa594 FP, 6 h. Potency, µM (series often up to 57.7 µM), without a hit: at the highest dose activity, negative = inhibition, actives largely listed as inhibitors. 280,000 compounds, 0.39% hits; note: potency is the fitted concentration of half-maximal effect; nearly all actives have a fitted effect of over 55% in size
Target sequence (P10636 561-689 P618L limits assumed): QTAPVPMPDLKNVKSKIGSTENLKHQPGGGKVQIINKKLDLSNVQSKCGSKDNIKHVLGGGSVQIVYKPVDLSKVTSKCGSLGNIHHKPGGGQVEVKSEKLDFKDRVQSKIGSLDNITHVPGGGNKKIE
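Steps: dispense K18 P301L tau (15 uM plus 0.24 uM Alexa 594 tracer, final) in pH 7 sodium acetate; add compound; add heparin (20 uM final); incubate 6 hr, 37 C; add ThT (30 uM final); after 1 hr ambient, read FP.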
Tau fluor cs: Counterscreen qHTS for Inhibitors of Tau Fibril Formation, Fluorescence Polarization; tau K18 P301L Alexa594 fluorescence, heparin fibrillization; Potency, µM (doses to about 57.7 µM), inactives show top-dose activity change, negative = decrease; 280,000 compounds, 0.93% hits; AID 1463, 2008; note: potency is the fitted concentration of half-maximal effect; nearly all actives have a fitted effect of over 55% in size
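Human tau K18 P301L (15 uM unlabeled, 0.24 uM Alexa 594-labeled) in 100 mM sodium acetate pH 7 with 20 uM heparin, 6 hr at 37 C. ThT 30 uM added, 1 hr ambient; Alexa 594 FP and total fluorescence read at 555/632 nm.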
Coupling enz: qHTS Assay for Inhibitors of Fructose-1,6-bisphosphate Aldolase from Giardia Lamblia: Coupling assay counterscreen. coupling enzyme system counterscreen, AmpLite Red fluorescence. activity change, negative = inhibition, % at 58.2 µM, hits read low. 290,000 compounds, 0.67% hits. AID 2472, 2010; in the data active = activity change below about -30%
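Fluorescence at 525 nm excitation and 598 nm emission measured inhibition of the coupled detection system without aldolase. Compounds (at 57.5 uM final) were preincubated 10 min at room temperature with coupling enzyme reagent before a 20 min substrate/AmpLite Red step.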
Sfp inh: qHTS Assay for Inhibitors of Bacillus subtilis Sfp phosphopantetheinyl transferase (PPTase). Potency, µM, for the others: largest response in the series, negative = inhibition, actives largely listed as inhibitors. 4'-phosphopantetheinyl transferase ffp (Bacillus subtilis), Q9F4F7. Biochemical Sfp PPTase activity, qHTS. AID 1490, 2009. 310,000 compounds, 3.5% hits;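 note: the enzyme is Sfp with the accession as filed and its product quenches rhodamine fluorescence; potency is the fitted concentration of half-maximal effect; 0% = enzyme reaction without inhibitor and -100% = no enzyme wells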
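Fluorescence-quenching assay with 15 nM Sfp, 5 uM rhodamine-CoA and 12.5 uM BHQ-2-labelled ybbR peptide in pH 7.6 Hepes/MgCl2 buffer. Enzyme was pre-incubated with compound for 15 min at room temperature. Rate was taken from the 30-min fluorescence change (525/598 nm).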
Tau ThT inhib: qHTS for Inhibitors of Tau Fibril Formation, Thioflavin T Binding; Microtubule-associated protein tau (Homo sapiens), P10636; recombinant tau K18 P301L (four-repeat tau fragment), heparin-induced fibrillization, ThT fluorescence; Potency, µM (series often up to 57.4 µM), for the others: at the highest dose activity, negative = inhibition, hits mostly inhibitors; 270,000 compounds, 2.1% hits; note: potency is the fitted concentration of half-maximal effect; nearly all actives have a fitted effect of over 55% in size
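In this qHTS, human K18 P301L tau is incubated with compound and heparin for 6 hr at 37 C, and Thioflavin T fluorescence then reports fibril load.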
Numbers without * were called inactive; ? = inconclusive; . = no result given; ! = not active in a repeat; [ ] = remark or other dose. An excerpt weighted towards active compounds, which were near 5.2% of everything screened. Unless noted, calls come from the whole dose curve; as a rule, active = well fitted curve in the direction sought with a large enough effect; inconclusive = small, poorly fitted or top-dose-only effect, or another doubt; inactive = no such curve, though single readings can be large; an effect the other way counts as inactive or inconclusive. Unless noted, % is set by controls: 0 for no effect and ±100 for the full control effect.

SMILES | Tau fibril FP | Tau fluor cs | Coupling enz | Sfp inh | Tau ThT inhib
COc1ccc(OCC(O)CNc2ccc(Br)cc2)cc1 (stereo not given) | 14% | 18µM*[quencher] | -13 | ? | ?
Cc1cccc(NC(=O)c2nc[nH]c2C(=O)N[C@@H](Cc2ccccc2)C(=O)OC(C)(C)C)c1 | 8.9µM* | ? | -4 | 20% | ?
CC(C)(C)c1ccc(CN2CCN([C@H](c3ccccc3)c3ccc(Cl)cc3)CC2)cc1 | . | . | . | -5% | .
Nc1nonc1-c1nc2ccccc2n1CC(=O)Nc1ccccc1C(=O)O | -7% | -7% | . | . | -3%
N#CC1=C(S)N(c2ccccc2)C(c2cccs2)NC1=O (stereo not given) | ? | -11% | -23 | 10µM* | ?
COc1cccc(Cn2c(=O)c(C)nc3cnc(N4CCOCC4)nc32)c1 | . | . | 1 | 11% | .
Cc1ccccc1-n1c(N)c(C(=O)Nc2ccc(F)cc2)sc1=S | 0% | 1% | -1 | ? | 1%
O=C(NC1CCCCC1)C(=S)NCc1ccccc1 | -1% | -11% | -1 | 4% | -11%
Cc1cc2nc(-c3ccc(SCc4ccc(C(=O)O)cc4)nc3)[nH]c2cc1C | -8% | -9% | -5 | 22µM* | -9%
COc1cc(NC(=O)C2CCN(S(=O)(=O)c3c(C)noc3/C=C/c3ccccc3F)CC2)cc(OC)c1OC | 5% | ? | . | . | 3%
CCCCCCCC/C=C\CCCCCCCC(=O)NCCc1ccc(O)c(O)c1 | ? | 14µM*![quencher] | -14 | 9% | ?
O=C(NN1CCOCC1)c1ccc(Cl)c([N+](=O)[O-])c1 | . | . | -2 | -2% | .
Cc1ccc(Cl)c(OCCCN(C)Cc2ccccc2)c1 | 9% | -21% | 2 | 45µM* | ?
COc1ccc(Oc2nc(-c3ccccn3)nc3ccccc23)cc1 | -10% | -28% | -1 | 40µM* | ?
COc1ccc(CNC(=S)Nc2ccc(S(N)(=O)=O)cc2)cc1 | -3% | -2% | -1 | 50µM* | -6%
C=CCOC(=O)Nc1c(C(=O)OC)[nH]c2ccccc12 | 8% | -22% | -2 | -9% | -16%
O=C(Nc1ccn(Cc2c(F)c(F)cc(F)c2F)n1)c1cccc(Cn2cc([N+](=O)[O-])cn2)c1 | -6% | -18% | 1 | 32µM* | -5%
COc1ccc(C(=O)/C=C(\C)Nc2ccc3c(c2)OCO3)cc1 | 6% | ? | . | -30% | 13µM*
CCN(CC)S(=O)(=O)c1ccc(O)c(NC(=O)c2cc(-c3cc(OC)c(OC)c(OC)c3)nc3ccccc23)c1 | . | . | 1 | 45µM* | .
Cc1c(C#N)c(N)nc(Cl)c1C#N | -15% | -8% | 1 | -12% | -11%
COc1ccccc1NC(=O)c1oc2ccccc2c1NC(=O)c1c(F)cccc1F | -4% | -26% | . | . | 9%
COc1ccc(NC(=O)CSc2nc3ccccc3c(=O)n2CCNC(C)=O)c(OC)c1 | -7% | -6% | 5 | 25µM* | -6%
COc1cc(/C=C2\SC(=O)N(c3ccc(Cl)cc3)C2=O)cc([N+](=O)[O-])c1O | 3% | ? | 1 | -11% | 18µM*
NC(Cc1ccc(O)c([N+](=O)[O-])c1)C(=O)O (stereo not given) | 8% | 3% | 2 | ? | 3%
CCN(C(=O)CSc1ccc2c(c1)OCCO2)C1CCS(=O)(=O)C1 (stereo not given) | -10% | -18% | 3 | -4% | -9%
SMILES | Tau fibril FP | Tau fluor cs | Coupling enz | Sfp inh | Tau ThT inhib
O=c1c(-c2cccc(Cl)c2)nc2cncnc2n1Cc1ccccc1Cl | . | . | 1 | ? | .
COc1ccc(-c2nc3cnc(OC)nc3n(CCc3ccccc3)c2=O)cc1 | . | . | 4 | 16% | .
c1ccc(C(c2ccccc2)N2CC3(CCNCC3)C2)cc1 | . | . | 3 | -18% | .
CCOC(=O)c1noc2ncn(CC(=O)Nc3ccccc3OC)c(=O)c12 | -1% | 6% | . | . | 2%
CCN(CC)CCN(C(=O)c1ccc2c(c1)CCCC2)c1nc2ccc(OC)cc2s1 | . | . | -9 | 79µM* | .
N#C/C(=N\Nc1ccccc1Cl)C(=O)c1ccccc1 | ? | -22% | -3 | 12% | 20µM*
O=C(O)/C=C/C(=O)Nc1ccccc1SC(F)(F)F | 12% | 4% | 5 | 13µM* | -10%
CCCn1c(C)nc2c(N3CCC(N4CCN(C)CC4)CC3)nc(C)nc21 | -1% | -3% | -2 | 19% | -1%
Cc1ccc(C(=O)Nc2sc(C)c(C)c2C(=O)c2ccccc2)cc1 | -4% | -17% | 0 | 20µM* | ?
Cc1ccc(NC(=O)/C(C#N)=C/c2ccc(-c3ccc(Cl)c(C(=O)O)c3)o2)cc1C | -2% | -2% | . | . | 4.5µM*
Cc1cc([N+](=O)[O-])cc(/C=N\NC(=O)C2COc3ccccc3O2)c1O (stereo not given) | 9% | ? | 8 | 20% | 13µM*
COc1ccc(N2CCN(C(=O)c3cnc(N4CCOCC4)c4ccccc34)CC2)cc1 | 9% | -3% | . | . | -10%
COC(=O)[C@@H](c1ccccc1Cl)N1CCc2sccc2C1 | -5% | -5% | . | 11% | -12%
COc1cccc(NC(=O)c2ccc(-c3ccc([N+](=O)[O-])cc3)o2)c1 | 15% | ? | 0 | 20µM* | ?
CC1=C(C(=O)Nc2cccc(F)c2)C2(CCCCCC2)OC1=O | -5% | -11% | . | . | 7%
O=C(Nc1cccc(F)c1)c1ccc(-c2ccccc2Cl)o1 | 2% | -6% | -24 | 1% | 1%
Cc1cc2c(c(=O)n1-c1ccccc1)C1O[C@](c3ccsc3)(Cc3cc(C#N)ccc31)O2 | . | . | 0 | 7% | .
Nn1cnnc1N/N=C/c1ccc(F)cc1 | . | . | 0 | 56µM* | .
CC1=C(SCCC#N)S/C(=C2\SC(C)=C(SCCC#N)S2)S1 | ? | ? | -2 | 7.9µM* | 7.9µM*

Bioassay records as filed in PubChem BioAssay.
